The whole screen tested about 360,000 compounds, of which about 9,100 (2.5%) were called active. Another 4% or so got no clear call; they are omitted. Rule as the data show it: active = max response below about -50%; inconclusive = no clear call, values can overlap the other calls; inactive = above that. The list comes from a sample in which actives are over-represented; it also holds similar structures and randomly drawn compounds.
% is scaled to controls: 0 for no effect and ±100 for the full control effect.

Chain of D(3) dopamine receptor (Homo sapiens) (P35462 whole entry, looked up): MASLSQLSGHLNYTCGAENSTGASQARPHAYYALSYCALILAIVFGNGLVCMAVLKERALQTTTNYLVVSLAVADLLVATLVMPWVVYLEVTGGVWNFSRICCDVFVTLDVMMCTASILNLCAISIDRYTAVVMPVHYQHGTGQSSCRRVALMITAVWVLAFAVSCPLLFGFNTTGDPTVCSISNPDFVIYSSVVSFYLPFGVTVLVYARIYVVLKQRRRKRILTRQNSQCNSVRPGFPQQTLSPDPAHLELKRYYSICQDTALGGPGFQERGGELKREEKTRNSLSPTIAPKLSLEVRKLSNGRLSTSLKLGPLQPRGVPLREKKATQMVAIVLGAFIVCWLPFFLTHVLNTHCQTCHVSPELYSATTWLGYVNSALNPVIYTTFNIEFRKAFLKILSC

In the experiment the target is D(3) dopamine receptor (Homo sapiens) (UniProt P35462). The experiment in a line: qHTS of D3 Dopamine Receptor Antagonist: qHTS. The conditions noted are these: D3R cells, DiscoveRx beta-arrestin luminescence, antagonist mode; active compounds read low. The essentials:
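Cells plated overnight at 1500 cells/well, then exposed to library compounds with dopamine controls for 90 minutes at 37 degrees C. DiscoveRx reagent added for 30–60 minutes at room temperature; luminescence read, quantitative HTS format.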
(In general: qHTS replaces the single test concentration by a dilution series.)
On to `COc1cc(CC(=O)NCc2cccs2)cc(OC)c1OC`, for which the max response, negative = inhibition is -6.25% (inactive). On to `Cc1ccc(S(=O)(=O)N2C[C@@H](C)[C@]3(C2)[C@H](O)[C@H](OC(=O)NCc2ccccc2)C[C@H]2C(=O)N(c4ccccc4)C(=O)[C@H]23)cc1`, for which the max response, negative = inhibition was 18.6% (inactive). For the compound `O=C(O)c1ccc(/C=C2\SC(=S)N(NC(=O)c3ccc(Br)cc3)C2=O)cc1`, the max response, negative = inhibition is -21.3% (inactive). On to `Cc1cccc(CN2CCC(CNC(=O)Nc3ccc(F)c(Cl)c3)CC2)c1`, for which the max response, negative = inhibition is -60.2% (active). The same measure for `Clc1ccccc1Nc1nc(NCc2cccs2)nc2ccsc12`: 31.9% (inactive); for `O=C(CN1CCN(Cc2ccccc2)CC1)NC(c1ccccc1)c1ccccc1`: -9.3% (inactive). Turning to `CCN(CC)CCNC(=O)c1cc(S(C)(=O)=O)ccc1OC`, the max response, negative = inhibition was -60.5% (active). Turning to `CCOC(=O)C1(CC2CCCCO2)CCN(Cc2nc(-c3cccs3)oc2C)CC1` (stereo not drawn), the max response, negative = inhibition was -99% (active).

Take `CC1(C(=O)Nc2cccc3c2CCCC3)CCN1C(=O)CCc1ccc(Cl)cc1Cl` (stereo not drawn): the max response, negative = inhibition is 9.05% (inactive). Turning to `COc1ccccc1C(CNC(=O)c1cccc(S(=O)(=O)Nc2ccc(F)cc2)c1)N(C)C` (stereo not drawn), the max response, negative = inhibition is -23.9% (inactive). With `COc1ccc(-n2nnc3c(=O)n(CC(=O)N4CCC(Cc5ccccc5)CC4)cnc32)cc1`, the max response, negative = inhibition is -29.9% (inactive). For `O=S(=O)(Nc1ccccc1Cl)c1cccc2nsnc12`, the max response, negative = inhibition was -8.87% (inactive).

Consider `CCCc1ccc(OCC(O)CN2CCN(CCO)CC2)cc1` (stereo not drawn), for which the max response, negative = inhibition is 6.19% (inactive). For `CC1CN(CCOc2ccccc2[N+](=O)[O-])CC(C)O1` (stereo not drawn), the max response, negative = inhibition is -93.5% (active).

Take `S=c1[nH]nc(-c2ccncc2)n1/N=C/c1ccccc1Cl`: the max response, negative = inhibition was 38% (inactive). Turning to `CN(C)C(=O)c1cccc(-c2cnc3c(NC=O)cc(-c4ccc(F)cc4)cn23)c1`, the max response, negative = inhibition was 95.3% (inactive). `CCOC(=O)N1CCN(CCC(=O)Nc2ccccc2)CC1`: the max response, negative = inhibition was -15.4% (inactive).

Regarding `Cc1ccc(S(=O)(=O)N2CCN(C)CC2)cc1`, the max response, negative = inhibition is 7.28% (inactive). Take `O=C(NCc1ccccc1Cl)c1csc([C@@H]2O[C@H](CO)[C@@H](O)[C@H]2O)n1`: the max response, negative = inhibition was 0% (inactive). Take `CCN(CC)S(=O)(=O)c1cc([N+](=O)[O-])ccc1NNC(=O)Nc1ccccc1`: the max response, negative = inhibition is -56.2% (active).

Turning to `CSc1ccccc1NC(=O)CN(C)CC(=O)Nc1ccc(Cl)cc1[N+](=O)[O-]`, the max response, negative = inhibition was -10.8% (inactive). For the compound `O=C(Cn1cc(-c2nnnn2-c2ccc(Cl)cc2)c(=O)c2ccccc21)c1ccccc1`, the max response, negative = inhibition was 36.4% (inactive). As to `COc1ccc(NC(=O)COC(=O)C2COc3ccccc3O2)cc1` (stereo not drawn), the max response, negative = inhibition was -20.1% (inactive). On to `O=C(Nc1cccc2ccccc12)c1[nH]c(-c2ccccc2)c2c1C(=O)N(C1CC1)C2=O`, for which the max response, negative = inhibition is 81% (inactive).

Consider `CN(Cc1cn(Cc2ccc(C(F)(F)F)cc2)nn1)C1CN(Cc2cn(Cc3ccc(C(F)(F)F)cc3)nn2)S(=O)(=O)C1` (stereo not drawn), for which the max response, negative = inhibition is 0% (inactive). As for `Cc1ccc(-c2nc3c(Cl)cc(C(F)(F)F)cn3c2Cc2cccc(Cl)c2)cc1`, the max response, negative = inhibition is 50.6% (inactive). Take `CC(=O)NC1CC2CCCC(C1)N2CC(=O)Nc1ccccc1` (stereo not drawn): the max response, negative = inhibition is -23% (inactive). The same measure for `CC(=O)c1cc2c(cc1NC(=O)CN1CCCCCC1)OCO2`: -65% (active).

Take `CC[C@]1(C(=O)OC)[C@H]2C(=O)N(Cc3ccccc3)C(=O)[C@H]2[C@H]2CN=C(SCc3ccc(Cl)cc3)N21`: the max response, negative = inhibition is -3.9% (inactive). In the case of `Cc1c(C(=O)NC(C)C2CC3CCC2C3)cccc1[N+](=O)[O-]` (stereo not drawn), the max response, negative = inhibition was 10.2% (inactive). On to `COc1cc(C(=O)NCC(c2ccco2)N2CCCC2)ccc1OCc1ccccc1` (stereo not drawn), for which the max response, negative = inhibition was 4.86% (inactive). As to `CC(=O)c1c(C)[nH]c(C(=O)NCCCN2CCCC2)c1C`, the max response, negative = inhibition is 11.6% (inactive). As for `CCc1cccc(C)c1NC(=O)COC(=O)Cc1ccsc1`, the max response, negative = inhibition is -57.7% (active). The same measure for `COc1ccc(OC)c(NC(=O)c2sc3nc(C)cc(C)c3c2N)c1`: 22.5% (inactive); for `COc1cc(CN2CC(C)CC(C)C2)cc([N+](=O)[O-])c1O` (stereo not drawn): 17.6% (inactive); for `COc1ccc(COC[C@H](CC(C)C)N2CCN(C(=O)c3cccc(C(F)(F)F)c3)CCC2=O)cc1`: 0% (inactive). As to `CC(C)C[C@@H]1Cc2[nH][nH]c(=O)c2[C@H](CCc2ccccc2)O1`, the max response, negative = inhibition is -13% (inactive). For `COc1ccc(C(O)c2nc(-c3ccc(OC)nc3)cs2)cc1` (stereo not drawn), the max response, negative = inhibition was -0.57% (inactive). In the case of `COc1ccc(C(CNC(=O)c2cccc(S(=O)(=O)Nc3ccccc3Cl)c2)N2CCOCC2)cc1` (stereo not drawn) it was 22.5% (inactive). Turning to `Cc1cccc(N(C(=O)Cn2nnc(-c3ccc(C)o3)n2)C(C(=O)NC2CCCC2)c2ccncc2)c1` (stereo not drawn), the max response, negative = inhibition is 12.8% (inactive). `O=C(NCc1ccc2c(c1)OCO2)c1cc2c(s1)CS(=O)(=O)C2`: the max response, negative = inhibition was -163% (active). On to `O=C(Nc1cc(Br)ccc1F)c1nc[nH]c1C(=O)NCc1ccccc1`, for which the max response, negative = inhibition is -14.4% (inactive). As to `COc1ccccc1CNC(=O)CCn1c(=O)sc2ccccc21`, the max response, negative = inhibition was -166% (active). On to `CC(=O)Nc1ccc(S(=O)(=O)N2CCN(CCCOc3cc(C)ccc3C)CC2)cc1`, for which the max response, negative = inhibition was 15.6% (inactive). As for `CC(C)Cc1ccc(-c2cc3nc(NCc4cccc(Cl)c4)ccn3n2)cc1`, the max response, negative = inhibition was 16.3% (inactive). For `CC1(C)OC(=O)C2=C(CC(c3ccccc3)OC2CCc2ccccc2)O1` (stereo not drawn), the max response, negative = inhibition was -29.7% (inactive). Take `CCN(c1ccccc1)S(=O)(=O)c1cc(C(=O)NCc2ccccn2)ccc1C`: the max response, negative = inhibition was 4.76% (inactive).

As to `Cc1ccc(S(=O)(=O)NC(=O)N2CCCN(Cc3ccc(F)cc3)CC2)cc1`, the max response, negative = inhibition is -51.3% (active).

Regarding `COC(=O)[C@]12CCCCC=C1N(Cc1ccc3c(c1)OCO3)C(=O)[C@H](CC(=O)N1CCOCC1)C2`, the max response, negative = inhibition is 6.26% (inactive).

Consider `CCCCNC(=O)C[C@@H]1C[C@@]2(C(=O)OC)CC(C)(C)CC=C2N(Cc2ccco2)C1=O`, for which the max response, negative = inhibition was 22.3% (inactive). In the case of `CCN(CC)C(=O)C1=C(C)N(Cc2ccc(OC)cc2)C(=O)C(CC(=O)NCCCCc2ccccc2)C1` (stereo not drawn) it was 17.3% (inactive); in that of `CCc1ccc2c(c1)NC(=O)C2(C)Cc1ccc(OC(F)(F)F)cc1` (stereo not drawn), 16.6% (inactive); in that of `Cc1ccccc1-c1csc(C(O)c2cccc(Cl)c2)n1` (stereo not drawn), -14.8% (inactive). In the case of `COC(=O)C[C@H]1C[C@@H]2c3cc(NC(=O)Nc4ccccc4)ccc3O[C@@H]2[C@@H](CO)O1`, the max response, negative = inhibition is 17.9% (inactive). As to `O=C(O)c1ccc(NS(=O)(=O)c2cccc3nsnc23)cc1`, the max response, negative = inhibition is -88.2% (active). As to `CCOC(=O)c1cc(-c2sc(NC(=O)c3ccccc3)nc2C)n(CCO)n1`, the max response, negative = inhibition is -12.9% (inactive). As to `CCOC(=O)c1[nH]c2ccc(OC)cc2c1NC(=O)CCN1CCN(Cc2ccccc2)CC1`, the max response, negative = inhibition is -54.8% (active). For `Cc1cc(Nc2ccc(C)c(C)c2)n2ncnc2n1`, the max response, negative = inhibition is -15.7% (inactive).

Values taken from PubChem BioAssay AID652054 (National Center for Advancing Translational Sciences (NCATS), 2013).
